Measured values from PubChem BioAssay (NCATS).
Inconclusive results are not listed. Active and inactive are the calls of the source. Calls follow the shape of the dose curve; as a rule, active = well fitted curve in the direction sought with a large enough effect; inconclusive = small, poorly fitted or top-dose-only effect, or another doubt; inactive = no such curve, though single readings can be large; an effect the other way counts as inactive or inconclusive. Where a SMILES comes first, the peptide text is derived from it. Bridges are numbered along the chain shown (N, C = ends). [ ]: non-standard residue; d: D form. hArg = N=C(N)NCCCC[C@H](N)C(=O)O; Mpa = O=C(O)CCS

Columns and labels:
[1] = NS1 protein of Zika virus - qHTS assay to identify small molecule inhibitors in human HEK 293 cells (AID 1347053); also: series mostly up to about 46 µM; nearly all actives have a fitted effect of over 55% in size
Procedure, shortened: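 Following 20 h seeding, HEK 293 cells took compound, then 1 h later ZIKV MR766 (MOI = 0.5). Incubation ran 24 h at 37 C before TR-FRET detection of NS1; a drop in signal indicates inhibition.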

[2] = qHTS of pediatric cancer cell lines to identify multiple opportunities for drug repurposing: Primary screen for DAOY cells (AID 1347090); also: series mostly up to about 46 µM; nearly all actives have a fitted effect of over 55% in size
Procedure, shortened: (§1)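 Viability measured as metabolically active cells via CellTiter-Glo luminescence following 48 hours of compound exposure, 11-point dilutions in confirmatory testing. 500-1,000 cells/well plated 5 hours before dosing; controls were DMSO and 2.3 µM bortezomib.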

[3] = qHTS of pediatric cancer cell lines to identify multiple opportunities for drug repurposing: Primary screen for SJ-GBM2 cells (AID 1347091)
Procedure, shortened: as §1

[4] = qHTS of pediatric cancer cell lines to identify multiple opportunities for drug repurposing: Primary screen for A673 cells (AID 1347092); also: nearly all actives have a fitted effect of over 45% in size
Procedure, shortened: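 Luminescence from CellTiter-Glo, taken after 15 min at room temperature, served as the proxy for metabolically active cells following 48 h treatment. Both potency and efficacy were taken from curves fitted to the titration data.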

[5] = qHTS of pediatric cancer cell lines to identify multiple opportunities for drug repurposing: Primary screen for SK-N-MC cells (AID 1347093); also: series mostly up to about 46 µM
Procedure, shortened: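 Metabolically active cells were quantified by ATP-dependent luminescence (CellTiter-Glo, 15 min at room temperature) following 48 h treatment. Cells had been plated at 500-1,000 per well and settled for 5 h beforehand.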

[6] = qHTS of pediatric cancer cell lines to identify multiple opportunities for drug repurposing: Primary screen for U-2 OS cells (AID 1347096); also: nearly all actives have a fitted effect of over 50% in size
Procedure, shortened: (§2)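 Viability after 48 h compound treatment at 37C, 500-1,000 cells/well, read as ATP luminescence with CellTiter-Glo. Primary screens used 11-point (MIPE, 0.78 nM-46 µM) or 8-point (NPC, 0.59 nM-46 µM) final concentrations; follow-up screens used 11-point dilutions.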

[7] = qHTS of pediatric cancer cell lines to identify multiple opportunities for drug repurposing: Primary screen for Saos-2 cells (AID 1347097); also: nearly all actives have a fitted effect of over 40% in size
Procedure, shortened: (§3)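 Cells seeded at 500-1,000 cells/well in growth media, rested 5 hours at 37 degrees C, 5% CO2, then dosed; MIPE compounds at 11-point (from 0.78 nM) and NPC at 8-point (from 0.59 nM) final concentrations. Viability by CellTiter-Glo luminescence after 48 hours.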

[8] = qHTS of pediatric cancer cell lines to identify multiple opportunities for drug repurposing: Primary screen for SK-N-SH cells (AID 1347098);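 also: DMSO served as neutral control and bortezomib at 2.3 µM as positive control; nearly all actives have a fitted effect of over 65% in size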
Procedure, shortened: (§4)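 Cells (500-1,000/well) rested 5 h, then received compounds for 48 h; metabolically active cells were measured by CellTiter-Glo luminescence. Final concentrations spanned up to 46 µM (MIPE, 11-point) or 0.59 nM-46 µM (NPC, 8-point) in primary screens, 11-point in follow-ups.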

[9] = qHTS of pediatric cancer cell lines to identify multiple opportunities for drug repurposing: Primary screen for NB1643 cells (AID 1347099); also: nearly all actives have a fitted effect of over 50% in size
Procedure, shortened: as §3

[10] = qHTS of pediatric cancer cell lines to identify multiple opportunities for drug repurposing: Primary screen for LAN-5 cells (AID 1347100)
Procedure, shortened: as §2

[11] = qHTS of pediatric cancer cell lines to identify multiple opportunities for drug repurposing: Primary screen for BT-12 cells (AID 1347101); also: nearly all actives have a fitted effect of over 25% in size
Procedure, shortened: as §4

[12] = qHTS of pediatric cancer cell lines to identify multiple opportunities for drug repurposing: Primary screen for Rh18 cells (AID 1347102); also: nearly all actives have a fitted effect of over 65% in size
Procedure, shortened: as §2

[13] = qHTS of pediatric cancer cell lines to identify multiple opportunities for drug repurposing: Primary screen for OHS-50 cells (AID 1347103); also: nearly all actives have a fitted effect of over 40% in size
Procedure, shortened: as §4

[14] = qHTS of pediatric cancer cell lines to identify multiple opportunities for drug repurposing: Primary screen for RD cells (AID 1347104); also: nearly all actives have a fitted effect of over 55% in size
Procedure, shortened: as §3

[15] = qHTS of pediatric cancer cell lines to identify multiple opportunities for drug repurposing: Primary screen for MG 63 (6-TG R) cells (AID 1347105); also: nearly all actives have a fitted effect of over 50% in size
Procedure, shortened: as §3

[16] = qHTS of pediatric cancer cell lines to identify multiple opportunities for drug repurposing: Primary screen for control Hh wild type fibroblast cells (AID 1347106);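 also: series mostly up to about 46 µM; a drop in luminescence marks cytotoxicity and a rise apparent proliferation; nearly all actives have a fitted effect of over 55% in size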
Procedure, shortened: as §2

[17] = qHTS of pediatric cancer cell lines to identify multiple opportunities for drug repurposing: Primary screen for Rh30 cells (AID 1347107); also: series mostly up to about 46 µM; nearly all actives have a fitted effect of over 75% in size
Procedure, shortened: as §2

[18] = qHTS of pediatric cancer cell lines to identify multiple opportunities for drug repurposing: Primary screen for BT-37 cells (AID 1347094); also: series mostly up to about 57 µM
Procedure, shortened: as §3

[19] = qHTS of pediatric cancer cell lines to identify multiple opportunities for drug repurposing: Primary screen for NB-EBc1 cells (AID 1347095)
Procedure, shortened: as §3

Measured: Potency

CC1CC(OC(=O)c2ccccc2O)CC(C)(C)C1 (stereo not drawn)
not listed: [18] | [19]
inactive: all other assays above

O=C(O)CCCCC1CCSS1 (stereo not drawn)
not listed: [11] | [12] | [18] | [19]
inactive: all other assays above

CO[C@@]1(NC(=O)C(C(=O)O)c2ccc(O)cc2)C(=O)N2C(C(=O)O)=C(CSc3nnnn3C)CO[C@@H]21 (stereo partly drawn)
not listed: [11] | [15]
inactive: all other assays above

OC[C@@H](O)[C@@H](O)[C@H](O)[C@H](O)CO
not listed: [3] | [5] | [7]
inactive: all other assays above

Cc1ccc2c(c1)c1c3n2CCNC3CCC1 (stereo not drawn)
not listed: [13] | [19]
inactive: all other assays above

CCCCCOC(=O)Nc1nc(=O)n([C@@H]2O[C@H](C)[C@@H](O)[C@H]2O)cc1F
not listed: [11]
inactive: all other assays above

O=C(O)Cc1cn(-c2ccccc2)nc1-c1ccc(Cl)cc1
not listed: [5] | [8] | [15]
inactive: all other assays above

C/C=C1\[C@H]2C=C(C)C[C@]1(N)c1ccc(=O)[nH]c1C2
not listed: [12]
inactive: all other assays above

NC(=O)[C@@H]1CSSCCC(=O)N[C@@H](CCCCN=C(N)N)C(=O)NCC(=O)N[C@@H](CC(=O)O)C(=O)N[C@@H](Cc2c[nH]c3ccccc23)C(=O)N2CCC[C@H]2C(=O)N1 ([Mpa][hArg]GDWPC-NH2; disulfide 1-7)
not listed: [3] | [18]
inactive: all other assays above

Nc1ncnc(Nc2ccccc2)n1
not listed: [3]
inactive: all other assays above

O=C(NCC(O)CO)c1c(I)c(C(=O)NCC(O)CO)c(I)c(N(CCO)C(=O)CO)c1I (stereo not drawn)
not listed: [7] | [9]
inactive: all other assays above

O=c1[nH]c2cc(C(F)(F)F)c(N3CCOCC3)cc2n(CP(=O)(O)O)c1=O
not listed: [3] | [5] | [11]
inactive: all other assays above

CCN1CC(CCN2CCOCC2)C(c2ccccc2)(c2ccccc2)C1=O (stereo not drawn)
not listed: [5]
inactive: all other assays above

CC(=O)N(CC(O)CO)c1c(I)c(C(=O)NCC(O)CO)c(I)c(C(=O)NCC(O)CO)c1I (stereo not drawn)
not listed: [13]
inactive: all other assays above
